Target: Follistatin (Homo sapiens) (UniProt P19883)
Test: follistatin binders on small-molecule microarrays, primary screen, biochemical, small-molecule microarray, 635/667 nm fluorescence (AID 1132)
Details: FST binding, 635 nm fluorescence, higher = more signal

Chain of Follistatin (Homo sapiens) (P19883 whole entry, looked up): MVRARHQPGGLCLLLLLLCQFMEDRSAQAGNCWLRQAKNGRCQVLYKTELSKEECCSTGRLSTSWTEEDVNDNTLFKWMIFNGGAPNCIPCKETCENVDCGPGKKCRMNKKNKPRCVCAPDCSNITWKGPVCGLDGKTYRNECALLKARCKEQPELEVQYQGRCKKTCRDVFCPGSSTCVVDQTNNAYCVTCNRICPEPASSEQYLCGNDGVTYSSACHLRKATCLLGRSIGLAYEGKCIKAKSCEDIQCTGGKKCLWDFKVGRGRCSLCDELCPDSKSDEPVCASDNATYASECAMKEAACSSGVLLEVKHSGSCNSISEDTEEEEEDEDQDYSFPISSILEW

Row | Structure (SMILES) | composite z-score
1 | COCC#Cc1ccc([C@@H]2N[C@H](C(=O)O)CC[C@H]2C)cc1 | 0.273
2 | C#CCCCON=C1[C@H]2CCn3c(=O)n([C@@H](CC)c4ccccc4)c(=O)n3[C@H]2[C@H](O)[C@@H]2O[C@H]12 | 0.587
3 | O=C1CCCC=C1C(O)C1CCCCC1 (stereo unspecified) | 0.316
4 | C[C@@H](c1ccccc1)N1C(=O)[C@H]2[C@H]3[C@H](O)[C@H](O)CC(=NOC[C@@H](O)COCc4ccco4)[C@H]3CC[C@H]2C1=O | 1.1
5 | CCOC(=O)[C@H](CC(C)C)NC(=O)CCC1CC(OC(=O)NCCc2ccc(F)cc2)CC2(CCCC(COC(=O)NCc3cccc4ccccc34)O2)O1 (stereo partly specified) | 1.27
6 | COC(=O)[C@H](C)NC(=O)CCC1CC(OC(=O)NCCc2ccc(F)cc2)CC2(CCCC(COC(=O)NCCc3ccccc3OC)O2)O1 (stereo partly specified) | 1.18
7 | CCOC(=O)CCN1C(=O)[C@H]2[C@H]3[C@H](O)[C@H](O)CC(=NOCC(C)C)[C@@H]3CC[C@H]2C1=O | 0.91
8 | CC[C@@H](c1ccccc1)n1c(=O)n2n(c1=O)[C@H]1[C@H](O)[C@@H]3O[C@@H]3C(=NOCc3ccccc3)[C@H]1CC2 | 0.598
9 | COc1ccc(O[C@H]2C=C[C@@H](c3ccccc3)O[C@@H]2CON=C(C)CCN2CCCc3nc(C)c(C)cc32)cc1 | 0.651
10 | COC(OC)[C@@H](C)[C@H](OC)[C@@H](C)[C@H](OC)c1ccccc1 | 0.144
11 | CC(CCN1CCc2nc(-c3ccccc3)c(-c3ccccc3)cc2C1)=NO[C@@H](C)c1cc(-c2c(C)cc(C)cc2C)no1 | -0.289
12 | CO[C@H]1COC(=O)CCC[C@H](C)[C@H](OC)COC(=O)CC=C[C@@H]1C | 1.1
13 | COC(=O)[C@H](CCSC)NC(=O)CC=C[C@@H](C)CO | 1.1
14 | C[C@H]1CC[C@@H](C(=O)O)N[C@@H]1c1cccc(N2CCCC2=O)c1 | 0.412
15 | C#CCCCON=C1C[C@@H](O)[C@@H](O)[C@@H]2[C@@H]3C(=O)N([C@@H](C)c4ccccc4)C(=O)[C@@H]3CC[C@@H]12 | -0.326
16 | COC(=O)[C@H](C)NC(=O)CCC1CC(OC(=O)NCc2ccc3c(c2)OCO3)CC2(CCCC(COC(=O)NCc3ccccc3)O2)O1 (stereo partly specified) | 0.653
17 | CCOC(=O)CCN1C(=O)[C@H]2[C@H]3[C@H](O)[C@H](O)CC(=NNC(=O)OCC)[C@H]3CC[C@H]2C1=O | 0.799
18 | CC(C)(C)N1C(=O)[C@H]2[C@@H]3C(=CC[C@H]2C1=O)C(=O)[C@H]1O[C@H]1[C@H]3O | 0.1

Row | Structure (SMILES) | composite z-score
19 | O=C1[C@H]2[C@H]3[C@H](O)[C@H](O)CC(=NO[C@@H]4O[C@H](CO)[C@@H](O)[C@H](O)[C@H]4O)[C@@H]3CC[C@H]2C(=O)N1C1CCCCC1 | 0.284
20 | COc1ccc(COC(=O)NN=C2C[C@@H](O)[C@@H](O)[C@@H]3[C@@H]4C(=O)N([C@@H](C)c5ccccc5)C(=O)[C@@H]4CC[C@@H]23)cc1 | 0.244
21 | COc1ccc(COC(=O)NN=C2C[C@@H](O)[C@@H](O)[C@@H]3[C@@H]4C(=O)N(Cc5ccccc5)C(=O)[C@@H]4CC[C@@H]23)cc1 | 0.364
22 | CC(C)[C@@H](OCc1ccccc1)[C@H](C)C=NO[C@@H](C)c1cn([C@H](CO)Cc2ccccc2)nn1 | -0.0854
23 | CCOC(=O)[C@H](Cc1ccccc1)NC(=O)CCC1CC(OC(=O)NCc2ccc3c(c2)OCO3)CC2(CCCC(COC(=O)NCCOc3ccccc3)O2)O1 (stereo partly specified) | 0.875
24 | COC(=O)[C@H](C)NC(=O)CCC1CC(OC(=O)NCc2ccc3c(c2)OCO3)CC2(CCCC(COC(=O)NCCCN3CCCC3=O)O2)O1 (stereo partly specified) | 0.602
25 | O=C(NN=C1C[C@@H](O)[C@@H](O)[C@@H]2[C@@H]3C(=O)N(Cc4ccc5c(c4)OCO5)C(=O)[C@@H]3CC[C@@H]12)OCc1ccccc1 | -0.137
26 | CCN1C(=O)[C@H]2[C@H]3[C@H](O)[C@H](O)CC(=NOCC[C@@H]4C=C[C@H](OC(C)=O)[C@@H](COC(C)=O)O4)[C@@H]3CC[C@H]2C1=O | 0.472
27 | COC(=O)[C@H](C)NC(=O)CCC1CC(OC(=O)NCc2ccc3c(c2)OCO3)CC2(CCCC(COC(=O)NCCC(C)C)O2)O1 (stereo partly specified) | 0.831
28 | CO[C@H]1COC(=O)CC=C[C@H](C)[C@H](OC)COC(=O)[C@@H](C)NC(=O)CC=C[C@@H]1C | 1.23
29 | O=C1C=C[C@@H](O)[C@@H]2[C@@H]3C(=O)N(Cc4ccccc4)C(=O)[C@@H]3CC[C@@H]12 | 0.415
30 | CCOC(=O)[C@H](Cc1ccccc1)NC(=O)CCC1CC(OC(=O)NCc2ccc3c(c2)OCO3)CC2(CCCC(COC(=O)NCCc3ccc(Cl)cc3)O2)O1 (stereo partly specified) | 0.749
31 | COc1ccc(-c2cnnc(CCCn3ccnc3-c3ccccc3)n2)cc1 | 0.836
32 | CCOC(=O)NN=C1C[C@@H](O)[C@@H](O)[C@@H]2[C@@H]3C(=O)N(c4ccc(F)cc4F)C(=O)[C@@H]3CC[C@H]12 | 0.515
33 | C#CCCCON=C1C[C@@H](O)[C@@H](O)[C@@H]2[C@@H]3C(=O)N(CC)C(=O)[C@@H]3CC[C@H]12 | -0.473
34 | C[C@H]1CC[C@@H](C(=O)O)N[C@@H]1c1ccc(C#Cc2ccccc2)cc1 | 1.07
35 | COC(=O)[C@H](C)NC(=O)CCC1CC(OC(=O)NCc2cccc3ccccc23)CC2(CCCC(COC(=O)NCc3ccccc3)O2)O1 (stereo partly specified) | 0.729
36 | CC(=O)OC[C@H]1O[C@H](CC=NOC[C@@H](O)[C@H]2O[C@@H]3OC(C)(C)O[C@@H]3[C@H]2O)C=C[C@@H]1OC(C)=O | 0.209
